CHX counter-1: affects cycloheximide protein synthesis inhibition readout, counter-screen | cell reporter, cycloheximide protein synthesis inhibition counterscreen | max response, % | 300,000 compounds, 12% hits; in the data active means max response mostly above about 13%, no sharp cut-off; inactive means mostly below about 14%; further: read at 38.3 µM for the half of the compounds with a filed dose; 0% is about no effect
TbPYK inhibitor: T. brucei pyruvate kinase inhibition; Q57TT1; TbPYK enzyme, Kinase-Glo Plus ATP luminescence, 45 min; Potency, µM (doses to about 76.8 µM), inactives show at the top dose activity, negative = inhibition, most hits filed as inhibitors; 410,000 compounds, 0.12% hits; AID 624173; further: potency means the concentration at half of the fitted maximal effect; on the % scale 0 is the no-effect control and ±100 the full control effect; nearly all actives have a fitted effect of over 50% in size
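In this concentration-response screen, enzyme-free wells defined baseline while DMSO plates tracked drift. Each reaction combined TbPYK, substrate, compound and 130 uM ADP for 45 min at room temperature. Kinase-Glo Plus luminescence gave the signal.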
FBPA Giardia inh: blocks Giardia fructose-bisphosphate aldolase activity; purified Giardia FBPA; 290,000 compounds, 0.71% hits; Potency, µM (titrated, usually from 59.6 µM), for the others: at the top dose activity, negative = inhibition, actives largely listed as inhibitors; further: potency means the concentration at half of the fitted maximal effect; on the % scale 0 is the no-effect control and ±100 the full control effect; nearly all actives have a fitted effect of over 55% in size
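Giardia FBPA (40 nM reagent) was preincubated 10 min at RT with compound (up to 57.5 uM final), then substrate plus GAPDH/TPI/NAD/arsenate coupling system with diaphorase/resazurin was added; resorufin fluorescence (525/598 nm) was read after 20 min.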
Shiga inhibitor: blocks Shiga toxin action in Vero cells. Vero cells, Shiga toxin protein synthesis inhibition reporter. inhibition, % at 38.7 µM. 290,000 compounds, 9.2% hits. AID 2315; in the data active means inhibition mostly above about 28%, no sharp cut-off; inactive means mostly below about 43%; further: 0% is about no effect
RE007 growth inh: less growth of the S. pombe RE007 Vpr strain; Potency, µM (titrated, usually from 92.2 µM), without a hit: at the highest dose activity change, negative = less growth, most hits filed as inhibitors; 360,000 compounds, 0.21% hits; S. pombe RE007 Vpr strain, BacTiter-Glo ATP luminescence, 24 h; active means well fitted falling curve with a large enough effect; inconclusive means small, poorly fitted or top-dose-only effect; inactive means no such curve, though single readings can be large or run the other way; further: potency means the concentration at half of the fitted maximal effect; on the % scale 0 is the no-effect control and ±100 the full control effect; nearly all actives have a fitted effect of over 50% in size
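Fission yeast RE007 carrying one integrated HIV-1 vpr copy, seeded at OD 0.01 in PMG+AL medium with 23 nL pinned compound. Grown 24 h at 30 degrees; viability read by BacTiter-Glo luminescence after 5 min.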
LmPK inhibitor: inhibitors of Leishmania mexicana pyruvate kinase; Q27686; purified LmPK, Kinase-Glo ATP luminescence, 1 h; Potency, µM (highest dose often 57.5 µM), for the others: top-dose activity change, negative = inhibition, usual class: inhibitors; 290,000 compounds, 0.37% hits; further: potency means the concentration at half of the fitted maximal effect; on the % scale 0 is the no-effect control and ±100 the full control effect
Target sequence (Q27686 whole entry, looked up): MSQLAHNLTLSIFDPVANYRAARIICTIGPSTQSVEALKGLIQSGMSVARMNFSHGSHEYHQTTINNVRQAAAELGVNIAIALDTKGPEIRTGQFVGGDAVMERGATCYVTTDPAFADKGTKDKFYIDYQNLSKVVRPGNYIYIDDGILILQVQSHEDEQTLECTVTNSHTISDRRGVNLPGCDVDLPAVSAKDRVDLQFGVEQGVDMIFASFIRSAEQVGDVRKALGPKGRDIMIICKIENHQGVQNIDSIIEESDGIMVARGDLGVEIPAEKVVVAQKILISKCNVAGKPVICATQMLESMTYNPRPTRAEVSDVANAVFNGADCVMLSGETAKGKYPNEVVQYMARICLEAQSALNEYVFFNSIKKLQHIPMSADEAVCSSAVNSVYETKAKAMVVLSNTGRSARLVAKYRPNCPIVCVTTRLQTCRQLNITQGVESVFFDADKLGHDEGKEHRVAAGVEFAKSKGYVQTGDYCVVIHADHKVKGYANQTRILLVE
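Purified LmPK (0.1 nM) with 0.5 mM PEP and 0.1 mM ADP in imidazole buffer pH 7.2 with MgCl2/KCl, 1 h at room temperature. ATP formed was read by luciferase luminescence and normalized to no-enzyme and uninhibited controls.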
CHX counter-2: protein synthesis counter-screen activity for Shiga toxin hits; shares compounds with Shiga inhibitor; Cycloheximide counterscreen, protein synthesis reporter, Shiga toxin assay; Potency, µM (titrated, usually from 38.3 µM), for inactives: at the highest dose activity (activation), most hits filed as activators; 510 compounds, 3% hits; AID 2318; calls by dose curve; further: potency means the concentration at half of the fitted maximal effect; 0% is about no effect
An asterisk follows results filed as active; ? = inconclusive; / = no result given; + = active, no number; [ ] = another dose, or the depositor's remark. This excerpt belongs to a sample that is enriched for hits. Unless noted, the call rests on the fitted dose curve; in most records, active means well fitted curve in the direction sought with a large enough effect; inconclusive means small, poorly fitted or top-dose-only effect, or another doubt; inactive means no such curve, though single readings can be large; an effect the other way counts as inactive or inconclusive.

SMILES	CHX counter-1	TbPYK inhibitor	FBPA Giardia inh	Shiga inhibitor	RE007 growth inh	LmPK inhibitor	CHX counter-2
Cc1cccc(NC(=O)CNC(=O)c2ccc(S(=O)(=O)NCc3ccco3)cc2)c1C	/	6%	/	/	9%	/	/
O=C(Cn1ncc2c(=O)oc3ccccc3c21)N(Cc1ccco1)C1CCCCC1	1	4%	-1%	48*	2%	6%	-2%
CNc1ncncc1-c1ccccc1CN(C)C	/	/	7%	/	/	/	/
O=C(Cn1cc2c(n1)CCCCC2)Nc1ccccc1Br	11	-5%	-2%	73*	-11%	-1%	-1%
O=C1OCC(CO)(CO)N=C1NNc1cc(Cl)ccc1Cl	-2	-1%	-18%	-2	59%	0%	/
Cc1cc(C(=O)COC(=O)CNS(=O)(=O)c2ccc3ccccc3c2)c(C)n1-c1ccccc1	10	-8%	6%	+	10%	0%	5%
O=c1c2ccccc2nc(SCc2cccc(F)c2)n1Cc1ccco1	1	-11%	5%	56*	-8%	-5%	2%
CC[N+](CC)(CCO)CCCN1C(=O)C2CC=C(Cl)CC2C1=O (configuration not stated)	3	-9%	12%[12.9 µM]	143*	-2%	-1%	-3%
CCOc1ccc2c(c1)nc(C)n2C	7	2%	4%	18	-16%	-4%	/
CCOC(=O)c1ccc(CSc2ncn[nH]2)o1	-2	-10%	-18%	2	10%	-6%	/
Cc1cc(C)c2c(n1)SCC(=O)N2CC(=O)Nc1ccc(C)c(C)c1	-1	4%	4%	16*	-5%	0%	0%
CC(C)CCC[C@@H](C)[C@@H]1CC[C@H]2C3=CC=C4CC(O)CC[C@]4(C)[C@H]3CC[C@@]21C (some centres not stated)	-4	/	-15%	17	/	/	/
N#Cc1ccccc1OCC(=O)NC(=O)NCc1ccccc1	8	-2%	6%	21	-8%	-2%	/
CCOC(=O)c1cn(Cc2ccc(C)cc2)nn1	11	-3%	7%	45*	25%	-4%	-3%
Cc1sc(NC(=O)CCCC(=O)O)c(C(N)=O)c1-c1ccccc1	9	4%	-23%	74*	-1%	-9%	?
COc1ccc(CNc2nc(-c3ccc(OC)cc3)cc(C(F)(F)F)n2)cc1	/	4%	/	/	/	/	/
Cc1cc(C(=O)N/N=C/c2ccc([N+](=O)[O-])cc2)c2ccccc2n1	-1	2%	7%	15	-16%	8%	/
CN(C)c1ccc(/C=C/C#N)cc1	9	-18%	-1%	31*	?	4%	5%
CCCCn1c(N)c(N(CCC(C)C)C(=O)COC(=O)Cc2ccc(Cl)cc2)c(=O)[nH]c1=O	/	0%	/	/	3%	/	/
O=C(Cc1ccc(F)cc1)OCN1C(=O)c2ccccc2C1=O	-4	-5%	/	-24	-13%	-8%	/
COc1cccc(CNC(=O)[C@@H]2CCCN2C(=O)[C@@H]2CCCN2C(=O)c2cccc(OC)c2)c1	/	1%	/	/	7%	/	/
Cc1cccc(C(=O)NNC(=O)c2ccccc2)c1	8	-21%	0%	+	5%	0%	?
CCOC(=O)c1ccc(NC(=O)Nc2ccn(C)n2)cc1	13	-3%	1%	47*	1%	-10%	?
CCC(=O)N1CCN(c2ccc(NC(=O)c3ccccc3)cc2)CC1	10	-6%	4%	47*	13%	-10%	?
CC(=O)N/C(=C\c1ccccc1)C(=O)Nc1ccccc1C	8	1%	-1%	52*	-11%	0%	2%
SMILES	CHX counter-1	TbPYK inhibitor	FBPA Giardia inh	Shiga inhibitor	RE007 growth inh	LmPK inhibitor	CHX counter-2
CCCSc1ncc(Cl)c(C(=O)Nc2sc3c(c2C(=O)NCC)CCCC3)n1	/	-7%	/	/	/	/	/
CCSc1nc(N)c2c3c(sc2n1)CN(C)CC3	-2	/	-17%	-2	/	-2%	/
CCC1=[N+](C)CCn2c(C)ccc21	-3	0%	3%	-5	-4%	-6%	/
Cc1cc(OC(=O)c2c(Cl)cc(Cl)cc2Cl)nc(C)n1	-2	-1%	0%	-4	-4%	0%	/
CC(=O)N1CCN(c2ccc(NCc3ccc(C)s3)cc2)CC1	9	-27%	?	-6	-15%	0%	/
COc1ccc2cc(C(=O)NCc3ccccc3)[nH]c2c1	12	-22%	-7%	31*	-3%	8%	?
COc1ccc(-n2c(=O)c3ccccc3n(CC(=O)NCCc3ccccc3)c2=O)c(OC)c1	/	5%	/	/	/	/	/
O=C1C(=O)N(CCCn2ccnc2)C(c2ccccn2)/C1=C(/O)c1ccccc1 (configuration not stated)	-7	/	-10%	-9	/	0%	/
CC(=O)c1ccc(NC(=O)C(C)Sc2nnc(C3CCCCC3)o2)cc1 (configuration not stated)	6	/	15%	47*	/	-2%	-2%
O=c1[nH]c(=O)n(Cc2ccco2)c2c1C(C(F)(F)F)(C(F)(F)F)N=C(c1ccc(F)cc1)N2	5	0%	11%	67*	-2%	3%	-1%
O=C(NCc1cccc(C(F)(F)F)c1)c1csc([C@@H]2O[C@H](CO)[C@H](O)[C@H](O)[C@H]2O)n1	/	3%	/	/	0%[18.4 µM]	/	/
Cn1c(-[n+]2c(-c3ccccc3)cc(-c3ccccc3)cc2-c2ccccc2)nc2cc([N+](=O)[O-])ccc21	12	-8%	?	42*	0%	-1%	-3%
COc1ccc(C(OCCN2CCC[C@H](C(=O)O)C2)(c2ccc(OC)cc2)c2ccc(OC)cc2)cc1	-6	/	1%	3	/	/	/
COC(=O)c1ccc(CSCc2ccc(C(=O)OC)o2)o1	1	2%	-1%	38*	51%	-1%	-1%
O=C(/C=C/C#Cc1cccc(NS(=O)(=O)c2ccccc2)c1)NO	13	/	-12%	65*	/	/	0%
CN1CCN(C(=O)c2ccc(-n3cccc3)cc2)CC1	8	-15%	3%	32*	-16%	2%	3%
Cc1ccc(NC(=O)CC2(CC(=O)O)CCCC2)c(C)c1	-5	3%	3%	7	4%	-2%	/
